High-throughput results: PubChem, National Center for Advancing Translational Sciences (NCATS)
Shown is part of a subset that was picked to be rich in hits.
IMPase Li inh = qHTS Assay for Identifying the Cell-Membrane Permeable IMPase Inhibitors: Potentiation with Lithium; AID 1457, 2008; hit rate 0.35% among 210,000; Potency, µM (titrated, usually from 59.4 µM), usual class: inhibitors; CHO-M1 cells, IP1 TR-FRET (IP-One), carbachol + lithium;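 further: IP1 builds up when IMPase is blocked and the TR-FRET signal falls; nearly all actives have a fitted effect of over 50% in size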
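Concentration–response in CHO-M1 cells, lithium-potentiated; 30 min at 37C. IP1 detected by competitive TR-FRET after 10 min lysis at RT. Hill-fitted AC50.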
ALOX12 inhib = qHTS Assay for Inhibitors of 12-hLO (12-human lipoxygenase) | AID 1452, 2008 | Potency, µM (series often up to 57.1 µM), most hits filed as inhibitors | Polyunsaturated fatty acid lipoxygenase ALOX12 (Homo sapiens), P18054 | hit rate 0.12% among 150,000 | purified 12-hLO, xylenol orange hydroperoxide absorbance; further: nearly all actives have a fitted effect of over 55% in size
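Hydroperoxide formation by human 12-lipoxygenase from 40 uM arachidonic acid was followed colorimetrically via ferric-xylenol orange complex, using the 573/405 nm absorbance ratio. Enzyme concentration was 150 nM, with 30 min reaction at room temperature.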
IMPase inh = qHTS Assay for Identifying the Cell-Membrane Permeable IMPase Inhibitors; AID 901, 2007; 120,000 tested, under 10 active; inhibition (IP1 accumulation), % at 46.1 µM; CHO-M1 cells, IP1 accumulation, HTRF TR-FRET ratio; Inositol monophosphatase 1 (Rattus norvegicus), P97697; active means well fitted curve in the direction sought with a large enough effect in the signal ratio, not every such curve was filed as active; inconclusive means small, poorly fitted or top-dose-only effect, or a change in a side signal; inactive means no such curve, though single readings can be large or run the other way; the % refers to the signal ratio;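 further: cells stimulated with carbachol in lithium chloride buffer; higher means more IMPase inhibition seen as more IP1 and lower FRET ratio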
Target sequence (P97697 whole entry, looked up): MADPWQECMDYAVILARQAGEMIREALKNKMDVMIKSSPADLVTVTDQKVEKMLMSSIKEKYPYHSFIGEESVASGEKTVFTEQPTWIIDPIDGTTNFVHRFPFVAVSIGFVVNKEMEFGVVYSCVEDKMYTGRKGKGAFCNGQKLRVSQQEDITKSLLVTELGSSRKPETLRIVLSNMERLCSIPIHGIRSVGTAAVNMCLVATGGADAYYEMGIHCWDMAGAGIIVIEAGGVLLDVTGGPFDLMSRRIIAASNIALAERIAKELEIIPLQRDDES
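CHO-M1 cells (CHO stably expressing M1 receptor), compound up to 46 uM final, stimulated with carbachol (50 uM as added) in buffer with 50mM LiCl, pH 7.4, 30 min at 37C. Cytosolic IP1 read by TR-FRET; AC50 from Hill fits.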
PNC assembly inh = High Content Assay for Compounds that inhibit the Assembly of the Perinucleolar Compartment. PC3M PTB-GFP, PNC prevalence imaging, 16 h; hits give low values. activity change (PNC), negative = inhibition, % at 10 µM. hit rate 3.1% among 140,000;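 active means readout at or below -70, meaning at least 70% loss of cells showing the perinucleolar compartment, a nuclear body marking cancer cells; inconclusive means readout between -30 and a set limit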
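Read-out is percentage of cells bearing a perinucleolar compartment, from automated 20x imaging of fixed, Hoechst-stained PC3M PTB-GFP cells. Cells were seeded 4 h, then exposed 16 h to compound (23 nl of library stock) in duplicate plates.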
Each line names hits and unclear results; the compound was inactive in the other large screens. Unless noted, the call rests on the fitted dose curve; in most records, active means well fitted curve in the direction sought with a large enough effect; inconclusive means small, poorly fitted or top-dose-only effect, or another doubt; inactive means no such curve, though single readings can be large; an effect the other way counts as inactive or inconclusive.

c1ccc(Nc2ccc(Nc3ccccc3)cc2)cc1	ALOX12 inhib 12.6µM (no result: IMPase inh, PNC assembly inh)
CSc1ccc2c(c1)c(CCN)c(C)n2Cc1ccccc1Cl	none (no result: IMPase inh, PNC assembly inh)
CON(C)C(=O)Nc1ccc(Cl)cc1	PNC assembly inh -121
CCn1nc(-c2ccccc2)nc2c(=O)n(C)c(=O)nc1-2	PNC assembly inh -100
CCCCCCn1c(O)c(C=NCCN2CCCCC2)c(=O)[nH]c1=O	PNC assembly inh inconclusive
COc1cc([C@@H](O)CN)ccc1O	none (no result: IMPase Li inh, PNC assembly inh)
[Cd+2].[Cl-].[Cl-]	ALOX12 inhib 28µM (no result: IMPase inh, PNC assembly inh)
CC(=O)c1ccc2c(c1)C1C(Cl)C(Sc3ccccc3[N+](=O)[O-])CC1C(c1ccccc1)N2 (stereo unspecified)	IMPase inh inconclusive, PNC assembly inh -97
FC(F)(F)c1nc2ccc(SSc3ccc4nc(C(F)(F)F)[nH]c4c3)cc2[nH]1	none (no result: IMPase inh, PNC assembly inh)
CSc1ccc(CNC2CN3CCC2CC3)cc1 (stereo unspecified)	PNC assembly inh -106
CN(C)C1C(=O)C(C(N)=O)=C(O)[C@@]2(O)C(=O)C3=C(O)c4c(O)cccc4[C@@](C)(O)C3CC12 (stereo partly specified)	IMPase Li inh 4µM (no result: IMPase inh, PNC assembly inh)
FC(F)(F)c1ccc2c(c1)ncn2C1CCN(Cc2nnnn2C2CCCCC2)CC1	PNC assembly inh -100.0
COc1cc2c(cc1OC)[C@]13CC[N@+]4(C)CC5=CCO[C@H]6CC(=O)N2[C@@H]1[C@@H]6[C@@H]5C[C@]34O	none (no result: IMPase Li inh, IMPase inh, PNC assembly inh)
Cc1nc2c(=O)n(C)c(=O)nc-2n(C)n1	PNC assembly inh -93
C[C@@H]1O[C@@H](O[C@H]2C[C@@H](O)[C@]3(CO)[C@@H]4[C@@H](O)C[C@]5(C)[C@H]([C@@H]6COC(=O)C6)CC[C@@]5(O)[C@H]4CC[C@@]3(O)C2)[C@H](O)[C@H](O)[C@@H]1O	none (no result: IMPase Li inh, PNC assembly inh)
NS(=O)(=O)C[C-]1C=C[CH]([Sb-]([Cl])([Cl])([Cl])([Cl])[Cl])C=C1.c1ccncc1 (stereo unspecified)	none (no result: IMPase inh, PNC assembly inh)
Cc1ccc(-n2sc3ccccc3c2=O)cc1	ALOX12 inhib 7.9µM, PNC assembly inh inconclusive
Cc1ccc(OCC(=O)NCCN2CCN(C(=O)COc3ccc(C)cc3)CC2)cc1	PNC assembly inh -107
CN1CCN(c2ccc(S(C)(=O)=O)cc2[N+](=O)[O-])CC1	none (no result: IMPase inh)
CCN1C(=O)/C(=C/c2ccc3c(c2)CCN3CCCCl)C(=O)NC1=S	PNC assembly inh -99 (no result: IMPase inh)
c1ccc2c(CCNC3CCCCC3)c[nH]c2c1	none (no result: ALOX12 inhib, IMPase inh, PNC assembly inh)
C1CNC2NCCNC2N1 (stereo unspecified)	PNC assembly inh -100
O=C(Nc1ccc(OC(=O)N2CCCC2)cc1)N1CCOCC1	PNC assembly inh -100
CCOc1ccc(-c2nc3ccc(-c4nc5ccc(N6CCN(C)CC6)cc5[nH]4)cc3[nH]2)cc1	IMPase Li inh 12.6µM (no result: ALOX12 inhib, IMPase inh, PNC assembly inh)
Cc1nc2cc(C(F)(F)F)ccc2n1C1CCN(Cc2nnnn2Cc2cccs2)CC1	none
CC(C)CC(N)C1(c2ccc(Cl)cc2)CCC1 (stereo unspecified)	none (no result: IMPase inh, PNC assembly inh)
C=CC1CC=CCC1 (stereo unspecified)	none (no result: IMPase inh, PNC assembly inh)
O=C(Cn1c2c(c(-c3ccccc3Cl)cc1=O)CCC2)N1CCC2(CC1)OCCO2	PNC assembly inh -95
CN1C[C@@H](CS(=O)(=O)N(C)C)C[C@H]2c3cccc4c3c(cn4C)C[C@@H]21	none (no result: IMPase Li inh, PNC assembly inh)
Cc1ccc(-n2c(C)cc(/C=C3/C(=O)NC(=O)N(C)C3=O)c2C)cc1	PNC assembly inh -84.6 (no result: IMPase inh)
CN(C)[C@@H]1C(=O)C(C(N)=O)=C(O)[C@]2(O)C(=O)C3=C(O)c4c(O)ccc(Cl)c4[C@](C)(O)[C@H]3C[C@@H]12	none (no result: PNC assembly inh)
CCCC/C(=N\O)c1c[nH]c2ccccc12	PNC assembly inh -81
c1ccc2c(CCNC3=NCCC3)c[nH]c2c1	PNC assembly inh -83
Clc1ccc(N2C[C@H]3CC[C@@H](C2)N3)nn1	none (no result: IMPase Li inh, PNC assembly inh)
Cc1ccc(OCC(=O)N2CCN(C)CC2)c(Br)c1	none
Oc1ccc2c3c1O[C@@H]1[C@@H](O)CC[C@]4(O)[C@H](C2)N(CC2CCC2)CC[C@@]314	none (no result: IMPase Li inh, PNC assembly inh)
Cc1ccc(C)c(OCC(=O)N2CCCN(C)CC2)c1	PNC assembly inh -112
O=c1c2ccccc2[se]n1-c1ccccc1	ALOX12 inhib 3.16µM
CCCc1[nH]nc2c1C1(C(=O)N(CC(N)=O)c3ccccc31)C(C(=O)OC)=C(N)O2 (stereo unspecified)	IMPase inh inconclusive, PNC assembly inh -91
Nc1cc(Cl)ccc1O	ALOX12 inhib 20µM (no result: IMPase inh, PNC assembly inh)
CC(ON1CC1(C(F)(F)F)C(F)(F)F)(C(N)=O)C(N)=O (stereo unspecified)	PNC assembly inh -93 (no result: IMPase inh)
O=c1c2ccccc2nc(CNCC2CCCO2)n1-c1ccc(F)cc1 (stereo unspecified)	none (no result: ALOX12 inhib, IMPase inh, PNC assembly inh)
CC(c1ccc(F)cc1)n1cc(C(=O)NCc2ccc3c(c2)OCO3)nn1 (stereo unspecified)	PNC assembly inh -90 (no result: IMPase Li inh)
CC(C)(C)NC[C@H](O)c1ccccc1Cl	none (no result: IMPase Li inh, PNC assembly inh)
[Cl-].[Cl-].[Hg+2]	ALOX12 inhib 5µM (no result: IMPase inh, PNC assembly inh)
O=C(Cc1ccccc1)Oc1cccc(N2C(=O)CCC2=O)c1	PNC assembly inh -100
C=C(c1ccccc1)P(=O)(O)O	PNC assembly inh -113 (no result: IMPase inh)
COc1ccc(C2NCc3ccc4c(c3-n3cccc32)OCO4)cc1O (stereo unspecified)	PNC assembly inh -108
CCCCCCn1c(O)c(C=NCCN2CCOCC2)c(=O)[nH]c1=O	PNC assembly inh -114 (no result: IMPase inh)
COc1ccccc1CCNC1CCC(C(C)(C)C)CC1 (stereo unspecified)	ALOX12 inhib inconclusive, PNC assembly inh -112 (no result: IMPase Li inh)
O/N=C/c1c[nH]c2ccccc12	PNC assembly inh inconclusive
COc1ccccc1CCNC1CCCC(C)C1 (stereo unspecified)	none (no result: IMPase inh)
O=C(C[C@H](c1ccccc1)c1c(O)c2ccccc2oc1=O)c1ccccc1	none (no result: IMPase inh, PNC assembly inh)
C=C(C)c1ccccc1 (tested in a mixture with another compound)	none (no result: IMPase inh, PNC assembly inh)
CCCCCCN=C(C)c1c(O)n(Cc2ccccc2)c(=O)[nH]c1=O	PNC assembly inh -111
COc1ccc(-c2nc3ccccc3c(=O)n2-c2ccc(OC)cc2)cc1	none (no result: ALOX12 inhib, IMPase inh, PNC assembly inh)
COC(=O)c1c(N)n(Cc2ccc(OC)cc2)c2nc3ccccc3nc12	PNC assembly inh -82
O=C(O)/C=C\c1ccc[c]([Sb](=[O])([OH])[OH])c1	none (no result: IMPase Li inh, IMPase inh, PNC assembly inh)
C=CCN1CC[C@]23c4c5ccc(O)c4O[C@@H]2/C(=N/NC(=O)c2ccccc2)CC[C@@]3(O)[C@H]1C5	none (no result: IMPase Li inh, PNC assembly inh)
CCCc1[nH]nc2c1C1(C(=O)N(Cc3ccccc3)c3ccccc31)C(C(=O)OC)=C(N)O2 (stereo unspecified)	none
C[C@@]12CC[C@H]3[C@@H](CC=C4C[C@H](OS(=O)(=O)O)CC[C@]43C)[C@H]1CCC2=O	none (no result: IMPase Li inh, PNC assembly inh)
O=[As](O)(O)c1ccc(Cc2ccc([As](=O)(O)O)cc2)cc1	none (no result: IMPase inh, PNC assembly inh)
CCCN1CCc2cccc3c2[C@@H]1Cc1ccc(O)c(O)c1-3	ALOX12 inhib inconclusive (no result: IMPase Li inh, PNC assembly inh)
NC(N)=NCCN=C(N)N	none (no result: IMPase inh, PNC assembly inh)
